Assay outcomes: PubChem BioAssay, National Center for Advancing Translational Sciences (NCATS)
A selection: hits, their analogues and other compounds. The true share with any hit is near 7.5%.
ELG1 DNA repair = blocks ELG1-dependent DNA repair in HEK293T cells; 330,000 tested, 2.3% active; HEK293T ELG1-luciferase reporter, luminescence, 16 h; DNA damage induced by 5-fluorouridine; Potency, µM (titrated, usually from 46.1 µM), inactives show at the top dose activity change, negative = inhibition, usual class: inhibitors; AID 504467; also: potency is read from the fitted curve at half-maximal effect; nearly all actives have a fitted effect of over 55% in size
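Step one: seed 2,000 cells per well. Step two: pin-transfer compound or DMSO alongside 5-fluorouridine. Step three: incubate 16 hr, 37 °C, 5% CO2. Step four: add ONE-Glo, wait 30 min, read luminescence.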
B2AR arrestin = beta2AR (human) beta-arrestin recruitment activity. P07550. beta-arrestin recruitment to beta2AR, cell-based reporter. Potency, µM (series often up to 46.1 µM), for inactives: top-dose activation, most hits filed as activators. 330,000 tested, 0.02% active. AID 492947;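 also: potency is read from the fitted curve at half-maximal effect; 0% = DMSO controls and full agonism = EC100 isoproterenol or metaproterenol; nearly all actives have a fitted effect of over 65% in size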
Target sequence (P07550 whole entry, looked up): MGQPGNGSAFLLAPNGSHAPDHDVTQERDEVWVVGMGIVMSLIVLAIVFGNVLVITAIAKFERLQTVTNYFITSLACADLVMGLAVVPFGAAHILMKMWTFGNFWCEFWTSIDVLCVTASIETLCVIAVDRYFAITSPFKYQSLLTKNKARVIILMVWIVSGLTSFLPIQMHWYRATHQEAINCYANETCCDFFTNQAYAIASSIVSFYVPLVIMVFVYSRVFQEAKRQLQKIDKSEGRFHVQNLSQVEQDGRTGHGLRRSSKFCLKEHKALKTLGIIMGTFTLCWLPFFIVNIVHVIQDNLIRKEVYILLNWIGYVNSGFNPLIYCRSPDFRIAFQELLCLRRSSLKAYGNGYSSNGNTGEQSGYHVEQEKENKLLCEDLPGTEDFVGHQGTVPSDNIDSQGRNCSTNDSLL
TSHR antag = human thyrotropin receptor antagonism; P16473; TSHR-expressing cells, TSH-stimulated cAMP HTRF, 2 h; active compounds read low; activity change, negative = inhibition, % at 11.5 µM; 330,000 tested, 0.2% active; AID 504810;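 active = activity change below a set negative limit, meaning inhibition stronger than a set level, cut at about -70% in these data; inconclusive = activity change between two set negative limits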
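TSHR-expressing cells, 200/well, pre-treated with compound, then stimulated with EC80 TSH (4nM final) for 2 hours at 37 deg C. cAMP measured by competitive HTRF: anti-cAMP cryptate antibody in lysis buffer plus cAMP-d2, read after 30 minutes at room temperature.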
Gal4-VP16 FLuc = inhibits Gal4-VP16 luciferase reporter, ROR gamma counter-screen; Drosophila S2 Gal4-VP16 UAS-luciferase, luminescence, 20 h; 310,000 tested, 3.5% active; Potency, µM (top dose mostly 53.6 µM), without a hit: at the top dose activity, negative = inhibition, most hits filed as inhibitors;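 also: Gal4-VP16 expression switched on by copper sulfate through the metallothionein promoter; potency is read from the fitted curve at half-maximal effect; nearly all actives have a fitted effect of over 50% in size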
RORg inh = blocks mouse ROR gamma transcriptional activity; P51450; Drosophila S2 Gal4-RORgamma UAS-luciferase reporter, 20 h; Potency, µM (highest dose often 53.6 µM), for the others: at the highest dose activity change, negative = inhibition, actives largely listed as inhibitors; 310,000 tested, 5.4% active; AID 2551; also: potency is read from the fitted curve at half-maximal effect; nearly all actives have a fitted effect of over 60% in size
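In this cell-based reporter format, copper sulfate (700 uM final) drives Gal4–ROR gamma fusion expression from a metallothionein promoter in Drosophila Schneider cells; compounds preincubated 1 hr, reporter read after 20 hr at ambient temperature.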
An asterisk follows results filed as active; ? = inconclusive; . = no result given; ! = not confirmed by another sample; [ ] = remark or other dose. Unless noted, calls follow the shape of the dose curve; as a rule, active = well fitted curve in the direction sought with a large enough effect; inconclusive = small, poorly fitted or top-dose-only effect, or another doubt; inactive = no such curve, though single readings can be large; an effect the other way counts as inactive or inconclusive. Unless noted, % is scaled to controls: 0 for no effect and ±100 for the full control effect.

SMILES | ELG1 DNA repair | B2AR arrestin | TSHR antag | Gal4-VP16 FLuc | RORg inh
O=S(=O)(CCSc1nc2ccccc2o1)c1nc2ccccc2s1 | ? | -1.3% | -24.8 | ? | ?
N#C/C(=C\c1c(N(Cc2ccccc2)Cc2ccccc2)nc2ccccn2c1=O)C(N)=O | 16.4µM* | -0.1% | -20.2 | 7.08µM* | ?
O=C(Nc1cccc(C(=O)N2CCN(Cc3ccccc3)CC2)c1)c1ccccc1 | 20.6µM* | -0.2% | 7.0 | -13.8% | ?
CS(=O)(=O)N1CCC(C(=O)N2CCN(c3cccc(Cl)c3)CC2)CC1 | -8.3% | -0.1% | -0.9 | -2.2% | 3.3%
Cc1ccc(NC(=O)CN(CCc2ccccc2)S(C)(=O)=O)cc1 | -22.5% | 0.4% | 1.4 | 4.3% | 3.5%
Cc1csc(NC(=O)CSc2nc3nc(C)cc(C)n3n2)n1 | 3.3% | -3.0% | -0.6 | . | .
COc1ccccc1/C=C1\SC(=S)N(CCC(=O)NCCCn2ccnc2)C1=O | -4.0% | 0.3% | -6.6 | -10.3% | 15.8µM*
N#CC(c1ccccn1)c1ncc(C(F)(F)F)cc1Cl (centres undefined) | 11.4% | 0.5% | 9.1 | -18.3% | -0.8%
N/C(=N\NC(=O)c1cccs1)c1cc2ccccc2oc1=O | ? | -0.2% | 5.7 | 7.08µM* | 7.08µM*
CCCCOC(=S)NC(=O)c1sc2ccccc2c1Cl | 5.0% | 0.5% | 9.7 | ? | 5.62µM*
O=c1cc(-c2ccc(F)cc2F)[nH]c2ccccc12 | 1.6% | -0.2% | 6.0 | -1.7%[96.6 µM] | 8.91µM*!
Cc1cc(Br)cc(C)c1NC(=S)NC(=O)CC(C)C | -1.9% | -0.1% | -9.7 | 7.94µM* | 4.47µM*
O=C1/C(=C/c2ccc(O)c([N+](=O)[O-])c2)SC(=S)N1Cc1ccccc1 | 18.3µM* | 0.1% | ? | -1.4% | -2.3%
COc1ccc(N(C)S(=O)(=O)c2cccc(C(=O)Nc3ccc(OC)nc3)c2)cc1 | 18.4µM* | -0.6% | -18.5 | 5.4% | ?
COc1cccc([C@@H]2Oc3ccc(Br)cc3C[C@H]2OC(=O)NS(=O)(=O)c2ccc(C)cc2)c1 | . | . | . | -15.6% | -11.9%
Cc1cccc(-c2cc3nc(-c4ccccc4)cc(N4CCC5(CC4)OCCO5)n3n2)c1 | ? | -0.1% | -4.8 | 5.6% | ?
Cc1cc(C)n(-c2ccc(C(=O)C(C#N)c3nc4ccccc4n3C)cc2)n1 (centres undefined) | 0.0% | 0.0% | -13.8 | 8.91µM* | 3.16µM*
CC1CCN(C(=O)c2ccc3c(c2NCCO)C(=O)c2ccccc2C3=O)CC1 | ? | -0.1% | -10.8 | -15.9% | -41.7%
O=S(=O)(Nc1cc(Sc2cccc3cccnc23)c(O)c2ccccc12)c1ccc(F)cc1 | 9.2µM* | -1.9% | 2.3 | 2.51µM* | 1.26µM*
O=C(Nc1nc2ccccc2n1CCN1CCCC1)C1CCCCC1 | 14.3% | -0.7% | 1.4 | 10µM* | 7.08µM*
CCCN(CC(=O)Nc1ccccc1OC)C(=O)c1cc(-c2cccs2)nn1-c1ccccc1 | ? | -0.1% | 7.6 | . | .
Cc1ccc(C)c(NC(=O)c2cc3ccccn3n2)c1 | ? | -0.2% | -4.9 | -12.4% | 9.9%
O=C1CS/C(=N/N=C2C3CC4CC(C3)CC2C4)N1 | 14.4% | -0.3% | 1.5 | 3.16µM* | 4.47µM*
COc1ccc(NC(=O)c2cc(-c3ccncc3)nc3ccc(Br)cc23)cc1OC | ? | 0.0% | 22.4 | 20µM* | ?
COc1ccc(CNC(=O)c2cc(-c3ccncc3)nc3c(C)cc(C)cc23)cc1OC | 23.1µM* | 0.6% | -11.7 | ? | ?
SMILES | ELG1 DNA repair | B2AR arrestin | TSHR antag | Gal4-VP16 FLuc | RORg inh
C=CCn1c(SCc2ccc(Cl)cc2)nc2cc(C(=O)N3CCC(C(N)=O)CC3)ccc2c1=O | 8.2µM* | 6.4% | -6.1 | 1.1% | 1.3%
O=C(NCC1CCN(Cc2ccccc2F)CC1)C1CCCN(c2ncnc3c2nc2n3CCCCC2)C1 (centres undefined) | 7.3µM* | 1.0% | 37.9 | -26.4% | 0.6%
Cc1ccc(S(=O)(=O)N2CCCCC2)cc1NC(=O)c1ccc2c(=O)n3c(nc2c1)CCCCC3 | 11.6µM* | -0.4% | -8.3 | -1.7% | 40.5%
O=C(c1ccco1)N1CCN(C(c2ccccc2)c2nnnn2Cc2cccs2)CC1 (centres undefined) | 14.8% | 0.0% | -15.1 | -4.6% | ?
CN1CCN(CCC(=O)N/N=C/c2cc([N+](=O)[O-])ccc2O)CC1 | -7.7% | 0.1% | 21.5 | ? | ?
O=C(Nn1c(=O)[nH]c2ccsc2c1=O)c1ccccc1 | 2.4% | -0.5% | 0.9 | 1.7% | -0.7%
Cc1ccn2c(-c3csc(NCc4ccco4)n3)c(C)nc2c1 | ? | 5.4% | -17.7 | ? | 12.6µM*
CC(C)(C)c1ccc2c(c1)OC(C(=O)N/N=C\c1ccc(-c3cccc(C(=O)O)c3)o1)CO2 (centres undefined) | ? | 0.2% | -22.5 | -3.4% | 26.7%
Cc1ccc(-c2noc(CCC(=O)NCC3CCCO3)n2)cc1 (centres undefined) | 1.0% | 0.1% | 2.4 | -5.9% | -3.3%
CS(=O)(=O)N1CCC(C(=O)Nc2cccc(C(F)(F)F)c2)CC1 | -0.2% | -0.1% | -2.2 | -4.0% | -0.2%
S=C(Cc1ccccc1)NCCc1ccccc1 | 0.5% | 0.1% | -10.8 | . | .
COc1cccc(NC(=S)N(Cc2ccccn2)Cc2ccccc2Cl)c1 | ? | -0.9% | -11.5 | ? | 6.31µM*
O=C(Nc1cccc2ccccc12)N1CCOCC1 | 11.0% | 0.0% | 1.5 | -1.1% | -6.4%
COc1ccc(CNC(=O)CSc2nnc(NC(=O)c3ccccc3F)s2)cc1 | ? | -0.3% | 0.6 | 21.6% | -0.7%
C=N[C@H](C(=O)N[C@@H]1C(=O)N2[C@@H]1SC(C)(C)[C@@H]2C(=O)O)c1ccccc1 | . | . | . | -7.0%[17 µM] | 4.0%[16.9 µM]
COc1ccc(OC)c(NC(=O)CCCN2C(=S)NC(C)(C)CC2C)c1 (centres undefined) | -0.1% | -1.5% | -4.7 | 17.8µM* | 11.2µM*
Cc1ccc(C)c(N2CCN(C(=O)Nc3ccc4c(c3)N(C)C(=O)CS4)CC2)c1 | 6.51µM* | 0.1% | -29.8 | ? | 18.2%
Cn1nnc(NC(=O)c2ccc(C(C)(C)C)cc2)n1 | ? | -0.2% | -6.4 | -18.3% | ?
CCOc1ccc(-n2ccnc2SCC(=O)Nc2cc(C)on2)cc1 | ? | -0.4% | 0.4 | 4.0% | 7.2%
COCCNC(=S)N1CCN(C(c2ccccc2)c2ccccc2)CC1 | -8.4% | 0.1% | 11.9 | 4.2% | -37.3%
Cn1c(Cn2nnc(-c3ccccc3)n2)nnc1SCc1ccccc1Cl | 2.5% | -0.6% | 5.8 | 11.2µM* | 6.0%
COc1ccc([C@H]2CC(=O)C=C(c3cc(F)ccc3F)C2)cc1OC | ? | 0.0% | -0.7 | . | .
COc1ccc(NC(=O)/C=C/c2cccc(Br)c2)cn1 | ? | -0.4% | -12.0 | ? | ?
